In all, about 52,000 compounds went through this assay and about 4,300 (8.3%) were called active. The list comes from a sample in which actives are over-represented; it also holds similar structures and randomly drawn compounds. Values without a mark were called inactive. No stated cut-off is given here; in the data, active means survival mostly below about 52% (no sharp cut-off); inactive means mostly above about 56%.
system: DeltatarO mutant; assay: growth inhibition of S. aureus wild type versus tarO mutant, primary screen, teichoic acid synthesis inhibitors, RN4220, OD600 (AID 463173); settings: OD600, 18 h, stronger effect = lower value, screened at 18.75 µg/mL (by protocol)

For `COc1ccc(Br)cc1CNC(=O)CCC(=O)N1CCSc2ccccc21`, the survival was 41% (active).
For `O=C(CSc1nnc(-c2ccccc2Cl)o1)N1CCCc2ccccc21`, the survival was 35% (active).
`Cc1ccccc1-c1nnc(SCC(=O)N2CCCc3ccccc32)o1` was tested, and the survival was 9% (active).
With `Cc1cccc(-c2nnc(SCC(=O)N3CCCc4ccccc43)o2)c1` the survival was 11% (active).
For `COc1ccc(CCNC(=O)c2ccc(-n3c(C)cc4c3CCC(C)C4)cc2)cc1OC` (configuration not stated), the survival was 52% (active).
In the case of `O=S(=O)(Nc1ccc(Cl)cc1)c1ccc(NS(=O)(=O)c2ccc3c(c2)OCCO3)cc1`, the survival was 38% (active).
With `O=S(=O)(Nc1cccc(C(F)(F)F)c1)c1ccc(NS(=O)(=O)c2ccc3c(c2)OCCO3)cc1` the survival was 6% (active).
`O=S(=O)(Nc1ccc(Cl)cc1)c1cccc(S(=O)(=O)c2ccc(Cl)c(Cl)c2)c1` was tested, and the survival was 37% (active).
`Cc1c(Cl)cccc1NS(=O)(=O)c1ccc(NS(=O)(=O)c2ccc3c(c2)OCCO3)cc1` was tested, and the survival was 13% (active).
`CCCCOc1ccc(CSCCN=C(N)N)cc1` was tested, and the survival was 1% (active).

In order of falling survival:
1. CC(=O)c1ccc(NS(=O)(=O)c2cccc(S(=O)(=O)c3ccc(Cl)cc3)c2)cc1  124%
2. COc1ccc(NS(=O)(=O)c2ccc(NS(=O)(=O)c3ccc4c(c3)OCCO4)cc2)cc1  116%
3. CCOC(=O)C1CCN(C(=O)C2CCN(C3=NS(=O)(=O)C(c4ccc(C)cc4)=C3CC)CC2)CC1  115%
4. Cc1cccc(C)c1NS(=O)(=O)c1ccc(NS(=O)(=O)c2ccc3c(c2)OCCO3)cc1  110%
5. COc1ccc(CCCN=C(N)N)cc1Cl  105%
6. O=C(NCC(c1ccco1)S(=O)(=O)c1cccs1)c1ccc(Cl)cc1 (configuration not stated)  102%
7. CN1CCN(S(=O)(=O)c2cccc(S(=O)(=O)c3ccc(Cl)c(Cl)c3)c2)CC1  102%
8. O=C(CSc1nnc(-c2ccccc2F)o1)N1CCc2ccccc21  100%
9. O=C(CSc1nnc(-c2ccc(Cl)cc2)o1)N1CCc2ccccc21  96%
10. Cc1ccc(-c2nnc(SCC(=O)N3CCc4ccccc43)o2)cc1  95%
11. O=C(Cc1ccc(F)cc1)NCCc1csc2nc(-c3ccc(Cl)cc3)nn12  95%
12. Cc1cn(S(=O)(=O)c2ccc(F)c(Cl)c2)cn1  91%
13. CCN1CCN(c2ncc3c(n2)CCN(Cc2cc(F)cc(F)c2)C3)CC1  90%
14. CC(C)Oc1ccc(CSCCN)cc1  90%
15. CCCCOc1ccc(C2C(=O)N(C3CCCCC3)CC(=O)N2CCCC)cc1 (configuration not stated)  89%
16. O=C(Cn1c(=O)oc2cc(Cl)ccc21)Nc1cccc(C(F)(F)F)c1  89%
17. CCOc1ccc(CC(=O)NCCc2csc(-c3ccc(C)cc3)n2)cc1  88%
18. O=C(O)CSc1nc2ccc(Cl)cc2[nH]1  84%
19. COc1ccc(-c2c3c(=O)n(C)c(=O)n(C)c3c3c(-c4ccc(C)cc4)nc4ccccc4n23)cc1  82%
20. CCOc1ccc(CCNC(=O)c2ccc(-n3c(C)cc4c3CCC(C)C4)cc2)cc1OCC (configuration not stated)  82%
21. COc1cccc(C(C(=O)NC2CCCCC2)N(C(=O)c2ccccn2)c2cccnc2)c1 (configuration not stated)  81%
22. O=C(CSc1nnc(-c2ccccc2)o1)N1CCCc2ccccc21  80%
23. Cc1ccc(NC(=O)CSc2nc(=O)n(Cc3ccncc3)c3c2CCC3)cc1Cl  80%
24. CCOc1cccc2sc(N(Cc3cccnc3)C(=O)c3ccco3)nc12  77%
25. COc1ccc(CCNC(=O)c2ccc(-n3c(C)cc4c3CCCC4)cc2)cc1OC  74%
26. CCOC(=O)c1ccc(NS(=O)(=O)c2ccc3c(c2)OCCO3)cc1  74%
27. O=C(CSc1nnc(-c2ccc(F)cc2)o1)N1CCCc2ccccc21  72%
28. CCc1cccc(NC(=O)CN2c3ccccc3S(=O)(=O)c3ccccc32)c1  72%
29. COc1cccc(-c2nc(CS(=O)(=O)CC(=O)Nc3cccc(C(C)=O)c3)c(C)o2)c1  71%
30. CCOC(=O)N1CCC2(CC1)OC(=O)C(C)=C2C(=O)NCc1ccc(C)cc1  70%
31. Nc1c(C(=O)Nc2ccc(C(F)(F)F)cc2)sc2nc(-c3cccs3)ccc12  70%
32. O=S(=O)(Nc1ccc(C(F)(F)F)cc1)c1ccc2c(c1)OCCO2  69%
33. COC(=O)c1cc(NS(=O)(=O)c2ccc3c(c2)OCCO3)ccc1Cl  65%
34. Cc1ccc(NC(=O)c2ccc(NC(=O)N3CCSc4ncccc43)cc2)c(Cl)c1  64%
35. Cc1ccc(-c2nnc(SCC(=O)N3CCCc4ccccc43)o2)cc1  63%
36. O=S(=O)(Nc1c(F)cccc1F)c1ccc2c(c1)OCCO2  63%
37. CCc1cc(C(=O)NC(C)c2ccccc2)no1 (configuration not stated)  60%

Reference: PubChem BioAssay AID463173 (ICCB-Longwood Screening Facility, Harvard Medical School, 2010)
